# Only some compounds are listed: those with a hit (about 10% of all), similar ones and a draw of the others.
# INS promoter inh: TRM-6 insulin promoter activity inhibition; TRM-6 cells (human fetal islet line), insulin promoter-eGFP reporter, imaging; reporter expression induced with tamoxifen; inhibition, % at 2 µM; 130,000 tested, 0.9% active; AID 1273;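 active means inhibition above the mean plus 3 SD, with well images judged a real hit on visual review, cut at about 60% in these data, passing the limit was not always enough; inconclusive means inhibition over the cutoff but images rejected on review; inactive means inhibition not above the cutoff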
# p97 ATPase inh: inhibitors of human p97 ATPase | P55072 | recombinant p97 ATPase, Kinase-Glo ATP luminescence, 3 h | inhibition, % at 8 µM | 220,000 tested, 0.42% active; in the data active means inhibition above about 15%;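 further: 0% = DMSO vehicle and 100% = wells lacking enzyme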
# Target sequence (P55072 whole entry, looked up): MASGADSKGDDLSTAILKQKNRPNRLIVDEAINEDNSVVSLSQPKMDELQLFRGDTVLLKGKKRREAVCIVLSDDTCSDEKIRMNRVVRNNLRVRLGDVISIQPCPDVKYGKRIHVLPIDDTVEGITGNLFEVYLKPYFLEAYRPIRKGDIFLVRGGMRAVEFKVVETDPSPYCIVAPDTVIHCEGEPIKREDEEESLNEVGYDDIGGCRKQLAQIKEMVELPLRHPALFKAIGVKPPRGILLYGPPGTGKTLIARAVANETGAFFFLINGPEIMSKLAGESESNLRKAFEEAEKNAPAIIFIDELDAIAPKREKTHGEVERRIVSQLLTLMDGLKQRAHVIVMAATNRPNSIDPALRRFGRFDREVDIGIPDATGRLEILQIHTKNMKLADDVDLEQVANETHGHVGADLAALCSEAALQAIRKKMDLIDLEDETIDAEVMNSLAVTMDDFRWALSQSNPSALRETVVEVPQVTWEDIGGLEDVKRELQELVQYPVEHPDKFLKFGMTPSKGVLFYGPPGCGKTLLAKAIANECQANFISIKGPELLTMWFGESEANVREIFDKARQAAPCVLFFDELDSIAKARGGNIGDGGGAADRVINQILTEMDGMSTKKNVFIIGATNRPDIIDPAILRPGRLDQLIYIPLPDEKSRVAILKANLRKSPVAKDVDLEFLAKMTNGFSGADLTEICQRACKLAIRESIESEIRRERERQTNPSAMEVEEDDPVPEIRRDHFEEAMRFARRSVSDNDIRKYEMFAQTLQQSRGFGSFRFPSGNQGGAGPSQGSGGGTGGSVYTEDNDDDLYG
# bCat KO growth: beta-catenin-lacking colon tumor cell growth suppression; HCT116 beta-catenin knockout viability, CellTiter-Glo, 60 h; active compounds read low; viability, % at 10 µM; 140,000 tested, 1.5% active; AID 818;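 active means viability at or under a set limit, the compound median less 4 SD, cut at about 6% in these data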;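 further: 0% = Hyamine 1622 control at 20 µM and 100% = untreated cell control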
# Lmaj promast: reduces viability of Leishmania major promastigotes | resazurin fluorescence viability | inhibition, % at 10 µM | 200,000 tested, 9% active; in the data active means inhibition above about 50%;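 further: promastigotes grown with compound for 44 hours at 28 °C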
# PTEN del growth: growth suppressors of cells with PTEN tumor suppressor deletion | 140,000 tested, 1.2% active | viability, % at 10 µM | HCT116 PTEN-null viability, CellTiter-Glo, 60 h; active compounds read low;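 active means viability at or below a set limit, 4 SD under the median of all tested compounds, cut at about 3.7% in these data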;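 further: PTEN knockout HCT116 line with beta catenin targeted HCT116 as companion control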
# ROMK primary: modulates human ROMK potassium channel activity | B-score at 10 µM | Tet-inducible ROMK, thallium flux fluorescence; actives lie on both sides | 130,000 tested, 2% active | P48048 | AID 1918;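 active means signal ratio slope over the read window, or its plate-corrected B-score, at least 3 SD from the plate mean, either direction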;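 further: B-score of the F/F0 ratio slope over 7 to 12 s after thallium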
# ROMK retest: confirmation of human ROMK potassium channel modulators; 3,000 tested, 54% active; shares compounds with ROMK primary; ROMK thallium flux, fluorescence ratio; active compounds read low; normalized thallium flux (F/F0 slope) at 10 µM;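 active means Flux at 10 µM at least 3 SD below or above vehicle control mean in one or both replicates; inconclusive means no clear call, values can overlap the other calls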
# The depositor's hits bear a star; i = inactive; ? = inconclusive; nt = not tested or not shown.
SMILES,INS promoter inh,p97 ATPase inh,bCat KO growth,Lmaj promast,PTEN del growth,ROMK primary,ROMK retest
O=C(c1ccc(S(=O)(=O)N2CCc3ccccc3C2)cc1)N1CCCCC1,-22,-1,nt,5,nt,0.18,nt
CC(=O)OC1C2CCC1C([N+]1(C)CCCCC1)CC2 (centres undefined),16,2,nt,-2,nt,0.84,nt
Cc1nn(C)c(C(=O)Sc2cccc(Cl)c2)c1[N+](=O)[O-],nt,-1,nt,nt,nt,-2.9*,0.064*
Cc1ccc(NC(=O)C(=O)NCCOc2ccc(Cl)cc2)c(C)c1,30,5,91,-9,96,0.017,nt
CC(Nc1cc(N2CCNCC2)ccc1[N+](=O)[O-])c1ccccc1 (centres undefined),-16,0,49,100*,33,-3.2*,0.053*
CCC(C)NCCOc1cccc(Br)c1 (centres undefined),-23,-8,91,14,85,nt,nt
COc1ccc(OC)c(C2=C[N+](=O)C(C)(C)C(C)(C)N2[O-])c1,-195,2,97,-10,90,4.6*,0.088
COc1cc(/C=C2/C(=O)ON=C2c2ccccc2)ccc1O,0,5,68,88*,61,-6.8*,0.044*
COc1ccc(CCNC(=O)CCCNC(=O)Cn2cnc3sc(C)c(C)c3c2=O)cc1OC,nt,2,nt,-11,nt,-0.43,nt
Cc1oc(S(=O)(=O)N2CCCCC2)cc1NC(=O)Nc1ccc(Cl)cc1,nt,-2,nt,nt,nt,nt,nt
CC(C)CN=c1cc(-c2ccccc2)oc2ccc(Cl)cc12,3,2,15,38,14,nt,nt
O=C(CCCn1cnc([N+](=O)[O-])n1)Nc1cccc2ccccc12,42,7,nt,35,nt,0.022,0.073
CC(=O)c1ccc(NC(=O)Cn2c3ccccc3c3nc(=O)cc(C)n32)cc1,nt,8,nt,nt,nt,nt,0.086
CCCCC(=O)NC(c1ccccc1OC)c1ccc2cccnc2c1O (centres undefined),nt,3,nt,nt,nt,-0.29,nt
O=C(/C=C/c1ccncc1)c1ccc2c(c1)OCCO2,nt,5,nt,100*,nt,-2.7*,0.053*
O=C1c2ccccc2C(=O)N1CCCCN(C(=O)c1cc2ccccc2oc1=O)c1ccc(Cl)cc1,-19,1,84,24,85,-2.3*,0.077
CCn1cc(C(=O)NCc2ccc(C)o2)c2cc(OC)c(OC)cc2c1=O,nt,-5,84,8,83,nt,?
CCCCOC(=O)Cn1c2ccc(OC)cc2c2nc3ccccc3nc21,-19,-1,4.8*,2,3.1*,-4.2*,0.056*
COc1ccc2nc3oc(C(=O)Nc4ccc(OC)c(OC)c4)cc3cc2c1,48,0,93,-6,91,0.24,nt
COc1ccc(-c2cc3ccccc3n2CC(O)CN2CCC(C)CC2)cc1 (centres undefined),nt,6,nt,87*,nt,-2*,0.057*
CCNc1nc(Oc2ccc(C(=O)OC)cc2)nc(N(C)C)n1,23,2,94,3,101,nt,nt
CC(=O)N1CCN(C(=S)c2ccc(-c3ccc(Cl)cc3)o2)CC1,nt,5,85,0,79,-2.5*,0.055*
O=C(CCN1CCN(c2ccccc2)CC1)N/N=C/c1ccc(O)c(O)c1O,nt,10,nt,-7,nt,1.3,nt
O=C(NCC(c1ccco1)N1CCCCC1)c1ccc(OCc2ccccc2)cc1 (centres undefined),nt,0,nt,30,nt,-3.2*,0.07
O=C(OC(c1ccc(NS(=O)(=O)c2ccccc2)cc1)(C(F)(F)F)C(F)(F)F)c1ccccc1,58,1,90,100*,89,-4.5*,0.062*
SMILES,INS promoter inh,p97 ATPase inh,bCat KO growth,Lmaj promast,PTEN del growth,ROMK primary,ROMK retest
O=C(Nc1cccc(Cl)c1)Nc1ccnc(-c2cccnc2)n1,nt,0,nt,46,nt,2.4*,0.08
O=C(Nc1cccnc1)c1cc(-c2ccccc2O)on1,nt,1,nt,nt,nt,3*,?
CN(C)CCCN1C(=O)c2cccc3c([N+](=O)[O-])ccc(c23)C1=O,i,6,1.4*,100*,1.6*,-4.8*,0.038*
O=c1[nH][nH]c(=S)n1-c1ccccc1C(F)(F)F,nt,3,nt,nt,nt,-0.4,nt
CCCCN(C)S(=O)(=O)c1ccc(C(=O)Nc2nnc(-c3ccco3)o2)cc1,18,2,nt,96*,nt,3.2*,0.091
Cc1nc(C#N)c(N/N=C/c2c(F)cccc2Cl)o1,56,2,98,-3,96,-1.1,nt
O=P(c1ccccc1)(c1ccccc1)c1nc(-c2ccccc2)oc1NCc1ccccc1,nt,3,nt,28,nt,-1.9*,0.078
CCOc1cc(/C=N/NC(=O)CN2CCCCC2)ccc1OCc1cccc(Cl)c1,26,-2,90,97*,91,-4.6*,?
O=C(O)c1ccc(CSc2nnc(-c3ccncc3)n2-c2ccc(Cl)cc2)cc1,nt,1,nt,-1,nt,-0.44,nt
Cc1ccc(C)c(C(=O)N(C)CC(=O)Nc2ccccc2C(F)(F)F)c1,-36,-4,nt,0,nt,0.98,nt
COc1ccccc1C1=NOC(COc2ccc3c(C)cc(=O)oc3c2)C1 (centres undefined),nt,-5,nt,nt,nt,3.3*,0.082
Cc1nnsc1C(=O)NC(C)C12CC3CC(CC(C3)C1)C2 (centres undefined),nt,-1,81,-3,91,-1.5,nt
COc1ccc(CNC(=S)N2CCN(Cc3ccccc3)CC2)cc1,nt,0,nt,nt,nt,nt,nt
Cc1cc2ccccc2n1CCNC(=O)c1cccs1,nt,7,91,-5,90,nt,0.069*
COc1ccc(Br)cc1C(=O)Nc1cccc(-c2nnc(-c3ccco3)o2)c1,11,1,nt,12,nt,nt,nt
Cc1ccc(S(=O)(=O)c2nc(Nc3ccccc3)sc2Cl)cc1,nt,4,29,24,36,nt,nt
COc1ccc(Oc2c(C)oc3c(CN(C)C)c(O)ccc3c2=O)cc1,-36,1,97,5,101,0.45,nt
CCCCCc1ccc(OCCCC[n+]2ccc(C)cc2)c(CCCCC)c1,nt,2,nt,100*,nt,-5.6*,0.047*
COc1ccc(OC)c(CNC(=O)CCCc2cn(C)c3ccccc23)c1,-70,3,90,6,84,1.3*,?
Cn1c(-c2ccc3c(c2)OCO3)cnc1N,nt,12,100,7,99,nt,nt
O=C1NC(c2ccccc2)=C(c2ccc3ccccc3n2)C(c2ccc(F)cc2)N1 (centres undefined),37,1,62,38,49,-3*,0.076
CCCCOC(=O)Cn1c(=O)c2c(nc3n2CCCCN3c2ccc(C)cc2)n(C)c1=O,8,4,87,25,99,nt,0.061*
CN(C)C(=O)CN1CCN(Cc2nc(CC3CC3)no2)CC1,nt,1,nt,nt,nt,nt,nt

# Compound activity deposited in PubChem by several laboratories.
